Values joined by “and” are separate entries in the source; they are usually repeats but may differ in a detail not shown here. Equal values may be shown once. Records with an inconclusive call do not appear. Active and inactive are the calls of the source. The call rests on the fitted dose curve; in most records, active means well fitted curve in the direction sought with a large enough effect; inconclusive means small, poorly fitted or top-dose-only effect, or another doubt; inactive means no such curve, though single readings can be large; an effect the other way counts as inactive or inconclusive.
Legend:
[1] = biological target: Glutathione peroxidase 1 (Homo sapiens) (UniProt P07203); experiment: Primary qHTS Assay for Inhibitors of Recombinant Selenoprotein Glutathione Peroxidase 1 (GPX1) (AID 1845191); further: nearly all actives have a fitted effect of over 65% in size
Glutathione peroxidase 1 (Homo sapiens), sequence (P07203 whole entry, looked up): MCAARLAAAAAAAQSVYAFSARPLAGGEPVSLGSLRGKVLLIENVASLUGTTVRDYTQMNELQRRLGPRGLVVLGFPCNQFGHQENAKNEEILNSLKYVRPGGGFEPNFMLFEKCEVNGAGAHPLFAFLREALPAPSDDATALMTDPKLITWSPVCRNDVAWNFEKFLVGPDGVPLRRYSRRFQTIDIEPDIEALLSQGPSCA
In short: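 10 nM GPX1 + cpd, 30 min RT; start w/ 1 mM GSH, 0.5 mM cumene hydroperoxide, 0.5 mM NADPH, 100 nM GR, 0.01% BSA; buffer 50 mM Tris-HCl pH 7.5, 2 mM EDTA, 150 mM NaCl; Fl 340/450, 0 & 15 min.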

[2] = biological target: Phospholipid hydroperoxide glutathione peroxidase GPX4 (Homo sapiens) (UniProt P36969); experiment: Primary qHTS Assay for Inhibitors of Recombinant Selenoprotein Glutathione Peroxidase 4 (GPX4) (AID 1845192); further: nearly all actives have a fitted effect of over 65% in size
Phospholipid hydroperoxide glutathione peroxidase GPX4 (Homo sapiens), sequence (P36969 whole entry, looked up): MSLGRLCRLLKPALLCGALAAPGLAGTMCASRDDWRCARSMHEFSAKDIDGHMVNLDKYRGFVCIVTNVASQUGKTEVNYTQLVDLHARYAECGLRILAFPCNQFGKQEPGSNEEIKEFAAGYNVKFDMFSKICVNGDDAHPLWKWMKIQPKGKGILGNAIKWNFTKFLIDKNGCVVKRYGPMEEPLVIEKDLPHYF
In short: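 NADPH consumption, followed by fluorescence at 340/450 nm between 0 and 15 min, reports GPX4 activity via coupled glutathione reductase (100 nM). Enzyme 200 nM was pre-exposed to compound 30 min; 0.5 mM cumene hydroperoxide and 1 mM GSH served as substrates.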

[3] = Quantitative High-Throughput drug screen in 47 multiple myeloma cell lines against the NCATS MIPE library collection: FR4_PLB cell viability assay (AID 1918924; further: nearly all actives have a fitted effect of over 35% in size)
In short: (§1)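 Primary qHTS used for cherry-picking: cells at 500/well, library compounds for 48 h (37C, 5% CO2), luminescent ATP assay.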

[4] = Quantitative High-Throughput drug screen in 47 multiple myeloma cell lines against the NCATS MIPE library collection: Delta47_JCRB cell viability assay (AID 1918925; further: nearly all actives have a fitted effect of over 45% in size)
In short: (§2)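 We plated 500 myeloma cells per well, pinned in MIPE 4.0 compounds, and incubated for 48 hours at 37C. ATP was then quantified with CellTiter-Glo, with DMSO and media-only wells defining 100% and 0%.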

[5] = Quantitative High-Throughput drug screen in 47 multiple myeloma cell lines against the NCATS MIPE library collection: EJM_DSMZ cell viability assay (AID 1918926; further: nearly all actives have a fitted effect of over 30% in size)
In short: as §2

[6] = Quantitative High-Throughput drug screen in 47 multiple myeloma cell lines against the NCATS MIPE library collection: AMO1_DSMZ cell viability assay (AID 1918927; further: nearly all actives have a fitted effect of over 30% in size)
In short: as §2

[7] = Quantitative High-Throughput drug screen in 47 multiple myeloma cell lines against the NCATS MIPE library collection: ARP1_JJKsccF8 cell viability assay (AID 1918928; further: nearly all actives have a fitted effect of over 40% in size)
In short: (§3)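 Myeloma cells, 500 per well, were exposed to MIPE 4.0 drugs by pin transfer for 48 h at 37 °C, 5% CO2. Viability was read as ATP luminescence with CellTiter-Glo, normalised to DMSO-only (100%) and medium-only (0%) wells.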

[8] = Quantitative High-Throughput drug screen in 47 multiple myeloma cell lines against the NCATS MIPE library collection: ARD_JJKsccE7 cell viability assay (AID 1918929)
In short: as §2

[9] = Quantitative High-Throughput drug screen in 47 multiple myeloma cell lines against the NCATS MIPE library collection: Karpas620_DSMZ cell viability assay (AID 1918959); further: nearly all actives have a fitted effect of over 30% in size
In short: as §1

[10] = Quantitative High-Throughput drug screen in 47 multiple myeloma cell lines against the NCATS MIPE library collection: KMM1_JCRB cell viability assay (AID 1918960); further: nearly all actives have a fitted effect of over 30% in size
In short: as §3

[11] = Quantitative High-Throughput drug screen in 47 multiple myeloma cell lines against the NCATS MIPE library collection: Karpas417_ECACC cell viability assay (AID 1918961); conditions: Karpas417 myeloma viability, CellTiter-Glo ATP luminescence, 48 h; viability (% of DMSO): at 45.8 µM (top of the series)
In short: as §2

Measured: Potency
Potency means the concentration at half of the fitted maximal effect.

COC(c1ccccc1)(c1ccccc1)[C@H](Oc1nc(C)cc(C)n1)C(=O)O
inactive: all assays above

Cc1cccc(N(C)C(=S)Oc2ccc3ccccc3c2)c1
active: [8] 20.9 µM
not listed: [6] | [10] | [11]
inactive: all other assays above

COc1ccccc1OCC(O)COC(N)=O (stereo not given)
not listed: [3] | [11]
inactive: all other assays above

CCCc1cc(C(N)=S)ccn1
not listed: [5] | [11]
inactive: all other assays above

CO[C@@]12[C@H](COC(N)=O)C3=C(C(=O)C(C)=C(N)C3=O)N1C[C@@H]1N[C@@H]12
active: [3] 26.4 µM | [4] 23.5 µM | [7] 26.4 µM
not listed: [5] | [11]
inactive: all other assays above

COC(=O)Nc1nc2ccc(Sc3ccccc3)cc2[nH]1
active: [4] 1.05 µM | [5] 16.6 µM | [6] 0.833 µM | [7] 1.18 µM | [8] 1.32 µM | [10] 1.18 µM
inactive: [1] | [2]

O=C(N[C@H](CO)[C@H](O)c1ccc([N+](=O)[O-])cc1)C(Cl)Cl
not listed: [3] | [11]
inactive: all other assays above

NC(=O)c1cccnc1
not listed: [4] | [5]
inactive: all other assays above

CN1CCN(c2c(F)cc3c(=O)c(C(=O)O)cn(CCF)c3c2F)CC1
not listed: [5] | [11]
inactive: all other assays above

COc1nc(N)nc2c1ncn2[C@@H]1O[C@H](CO)[C@@H](O)[C@@H]1O
not listed: [5] | [8]
inactive: all other assays above

O=C(O)c1cn(C2CC2)c2cc(N3CCNCC3)c(F)cc2c1=O
inactive: [1] inactive [at 9.52 µM] | [2] | [3] | [7] | [9] | [10]

CN(C)c1ccc(C(=C2C=CC(=[N+](C)C)C=C2)c2ccc(N(C)C)cc2)cc1
active: [3] 0.132 µM | [4] 0.0105 µM | [5] 0.148 µM | [7] 0.166 µM | [8] 0.526 µM
inactive: [1] | [2]

O=C(O)c1cc(=O)[nH]c(=O)[nH]1
not listed: [7]
inactive: all other assays above

CCn1cc(C(=O)O)c(=O)c2cc(F)c(N3CCN(C)CC3)cc21
inactive: [1] | [2] | [3] | [4] | [9] | [11]
active: [8] 0.0132 µM

CC(C)OC(=O)OCOP(=O)(CO[C@H](C)Cn1cnc2c(N)ncnc21)OCOC(=O)OC(C)C
active: [6] 20.9 µM | [8] 23.5 µM | [10] 20.9 µM
inactive: [1] | [2] | [3]

CN1CCCC(n2nc(Cc3ccc(Cl)cc3)c3ccccc3c2=O)CC1 (stereo not given)
active: [3] 23.5 µM | [7] 6.62 µM
inactive: [1] | [2]

COc1cc(NCc2ccc3nc(N)nc(N)c3c2C)cc(OC)c1OC
inactive: [1] | [2]
active: [4] 18.7 µM | [5] 8.33 µM | [6] 0.935 µM | [7] 2.96 µM | [8] 1.05 µM | [9] 6.62 µM | [10] 1.18 µM | [11] 4.18 µM

COc1cc([C@@H]2c3cc4c(cc3[C@H](O)[C@H]3COC(=O)[C@H]23)OCO4)cc(OC)c1OC
active: [10] 0.001 µM
not listed: [5]
inactive: all other assays above

COc1cc(NS(=O)(=O)c2ccc(N)cc2)nc(OC)n1
not listed: [3] | [11]
inactive: all other assays above

CC(C)OC(=O)C(C(=O)OC(C)C)=C1SC=CS1
not listed: [8] | [10] | [11]
inactive: all other assays above

CC(C)Cn1cnc2c(N)nc3ccccc3c21
inactive: [1] | [2] | [3] | [9]
active: [5] 5.26 µM | [6] 4.18 µM | [8] 5.9 µM

O=c1cc(O)c(Cl)c[nH]1
active: [6] 2.64 µM | [8] 7.43 µM | [11] 1.18 µM
inactive: [1] | [2] | [3] | [4] | [7]

COC(=O)Nc1nc2ccc(S(=O)c3ccccc3)cc2[nH]1 (stereo not given)
active: [3] 7.43 µM | [4] 6.62 µM | [7] 16.6 µM
inactive: [1] | [2] | [9] | [10]

CS(=O)(=O)c1ccc([C@@H](O)[C@@H](CO)NC(=O)C(Cl)Cl)cc1
inactive: [1] | [2] | [3] | [6] | [9]
active: [8] 13.2 µM

C#CCN[C@@H]1CCc2ccccc21
not listed: [5]
inactive: all other assays above

CCCc1nc(C)c2c(=O)[nH]c(-c3cc(S(=O)(=O)N4CCN(CC)CC4)ccc3OCC)nn12
inactive: [1] | [2]
active: [4] 5.9 µM | [5] 9.35 µM | [6] 7.43 µM | [7] 5.26 µM | [8] 6.62 µM | [9] 2.35 µM | [10] 3.72 µM

CNC1CCCN(c2c(F)cc3c(=O)c(C(=O)O)cn(C4CC4)c3c2OC)C1 (stereo not given)
inactive: [1] | [2] | [3] | [7] | [8]

COc1ncnc(NS(=O)(=O)c2ccc(N)cc2)c1OC
not listed: [5] | [7] | [10]
inactive: all other assays above

CC(C)(C#N)c1cc(Cn2cncn2)cc(C(C)(C)C#N)c1
not listed: [4] | [7] | [11]
inactive: all other assays above

Nc1nc(=S)c2[nH]cnc2[nH]1
active: [3] 1.66 µM | [4] 2.96 µM | [7] 1.32 µM
not listed: [5] | [6]
inactive: all other assays above

COc1c(N2CCNC(C)C2)c(F)cc2c(=O)c(C(=O)O)cn(C3CC3)c12 (stereo not given)
not listed: [4] | [5] | [10]
inactive: all other assays above

C[C@@H]1C[C@H]2[C@@H]3CCC4=CC(=O)C=C[C@]4(C)[C@@]3(Cl)[C@@H](O)C[C@]2(C)[C@@]1(OC(=O)c1ccco1)C(=O)CCl
inactive: [1] | [2]
active: [3] 26.4 µM | [4] 2.96 µM | [6] 1.48 µM | [9] 16.6 µM | [11] 8.33 µM

COc1cnc(NS(=O)(=O)c2ccc(N)cc2)nc1
active: [11] 11.8 µM
inactive: [1] | [2] | [3] | [5] | [7]

CCOCC(O)COc1ccc(NC(=O)CC[S+](C)C)cc1 (stereo not given)
not listed: [3] | [11]
inactive: all other assays above

C1CCC(C(CC2CCCCN2)C2CCCCC2)CC1 (stereo not given)
active: [3] 11.8 µM | [4] 13.2 µM | [6] 18.7 µM | [7] 23.5 µM | [8] 26.4 µM | [9] 14.8 µM | [10] 14.8 µM | [11] 18.7 µM
inactive: [1] | [2]

CCCOc1ccc(C(=O)OCCN(CC)CC)cc1N
not listed: [4] | [8] | [11]
inactive: all other assays above

CCc1c2c(nc3ccc(OC(=O)N4CCC(N5CCCCC5)CC4)cc13)-c1cc3c(c(=O)n1C2)COC(=O)[C@]3(O)CC
active: [1] 20.2 µM and 2.05 µM | [2] 12.6 µM | [4] 1.32 µM | [5] 4.69 µM | [6] 1.32 µM | [7] 0.743 µM | [8] 0.0105 µM | [10] 0.935 µM

Cc1cccc(Nc2ccncc2S(=O)(=O)NC(=O)NC(C)C)c1
not listed: [3] | [5] | [8] | [11]
inactive: all other assays above

O=NN(CCCl)C(=O)NC1CCCCC1
not listed: [3] | [4] | [10] | [11]
inactive: all other assays above

CC(=O)[C@H]1CC[C@H]2[C@@H]3CCC4=CC(=O)CC[C@]4(C)[C@H]3CC[C@]12C
inactive: [1] | [2] | [4] | [6] | [10]

CC(C)C1CCC(C(=O)N[C@H](Cc2ccccc2)C(=O)O)CC1 (stereo not given in full)
inactive: [1] | [2] | [4] | [6] | [7] | [9]

CC(C)(C)C(=O)OCOP(=O)(COCCn1cnc2c(N)ncnc21)OCOC(=O)C(C)(C)C
inactive: [1] | [2]
active: [4] 0.0833 µM | [6] 0.105 µM | [7] 0.833 µM | [8] 5.9 µM | [9] 16.6 µM | [10] 11.8 µM

CCCCCCNC(=O)n1cc(F)c(=O)[nH]c1=O
inactive: [1] | [2] | [9]
active: [7] 8.33 µM

CN(CCOc1ccc(CC2SC(=O)NC2=O)cc1)c1ccccn1 (stereo not given)
active: [9] 0.0019 µM
inactive: [1] | [2] | [4] | [6] | [10]

CCCCOc1ccc(CC(=O)NO)cc1
inactive: [1] | [2]
active: [6] 11.8 µM | [7] 13.2 µM | [9] 18.7 µM

Nc1nc(N)nc(-c2cc(Cl)ccc2Cl)n1
not listed: [3] | [6] | [8] | [9]
inactive: all other assays above

CC(C)(Sc1cc(C(C)(C)C)c(O)c(C(C)(C)C)c1)Sc1cc(C(C)(C)C)c(O)c(C(C)(C)C)c1
active: [4] 5.26 µM
inactive: [1] | [2] | [6] | [7] | [9] | [11]

Cn1nnc2c(C(N)=O)ncn2c1=O
not listed: [3] | [4] | [11]
inactive: all other assays above
